# Reference: paper PMC7862700, “An all-to-all approach to the identification of sequence-specific readers for epigenetic DNA modifications on cytosine”
# Experiments:
# Test in all cases: DAPPL (digital affinity profiling via proximity ligation, sequencing); 10 mM Tris-HCl pH 7.5, 50 mM NaCl, 1 mM DTT, 4% glycerol, room temperature, 30 min; GST-TFs on glutathione beads, 16-mer random dsDNA library, 0.1% formaldehyde crosslink after washing; high values mean tight binding
# Settings in all cases: protein: recombinant; tags: N-terminal GST; dsDNA, one strand shown
# ETV1 = ETV1 (Homo sapiens, UniProt P50549 1-477)
# Procedure, shortened: (§1)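 Human transcription factors fused to GST were expressed in yeast, captured on glutathione beads, given DNA barcodes and pooled with a GST-only negative control. Pools were incubated with 200 nmole of a 16-mer random double-stranded DNA library in Tris/NaCl/DTT/glycerol buffer at room temperature for 30 min. They were then washed, crosslinked with 0.1% formaldehyde, proximity-ligated (BsaI/T4 ligase, 1 h, 37 °C), PCR-amplified and sequenced on an Illumina NextSeq500. Binding signal is each 6-mer's read frequency for a factor divided by its frequency for the GST control.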
# ERF = molecular target: T1, ERF (Homo sapiens, UniProt P50548 1-548)
# T1 sequence: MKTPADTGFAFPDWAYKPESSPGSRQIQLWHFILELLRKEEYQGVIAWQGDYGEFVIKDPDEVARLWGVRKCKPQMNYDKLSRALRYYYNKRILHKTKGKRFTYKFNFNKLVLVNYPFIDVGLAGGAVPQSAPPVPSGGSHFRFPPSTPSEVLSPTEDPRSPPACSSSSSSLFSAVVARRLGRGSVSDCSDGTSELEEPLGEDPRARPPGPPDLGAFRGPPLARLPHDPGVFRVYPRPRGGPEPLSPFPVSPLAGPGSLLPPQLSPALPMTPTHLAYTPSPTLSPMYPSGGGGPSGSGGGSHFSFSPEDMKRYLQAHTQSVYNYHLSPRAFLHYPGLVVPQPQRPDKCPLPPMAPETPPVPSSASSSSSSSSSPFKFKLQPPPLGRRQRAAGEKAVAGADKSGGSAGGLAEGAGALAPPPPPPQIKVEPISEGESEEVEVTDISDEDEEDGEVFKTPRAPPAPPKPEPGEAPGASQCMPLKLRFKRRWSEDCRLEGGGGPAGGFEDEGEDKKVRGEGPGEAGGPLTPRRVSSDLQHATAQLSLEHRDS
# Procedure, shortened: as §1
# ETV3L = molecular target: T2, ETV3L (Homo sapiens, UniProt Q6ZN32 1-361)
# T2 sequence: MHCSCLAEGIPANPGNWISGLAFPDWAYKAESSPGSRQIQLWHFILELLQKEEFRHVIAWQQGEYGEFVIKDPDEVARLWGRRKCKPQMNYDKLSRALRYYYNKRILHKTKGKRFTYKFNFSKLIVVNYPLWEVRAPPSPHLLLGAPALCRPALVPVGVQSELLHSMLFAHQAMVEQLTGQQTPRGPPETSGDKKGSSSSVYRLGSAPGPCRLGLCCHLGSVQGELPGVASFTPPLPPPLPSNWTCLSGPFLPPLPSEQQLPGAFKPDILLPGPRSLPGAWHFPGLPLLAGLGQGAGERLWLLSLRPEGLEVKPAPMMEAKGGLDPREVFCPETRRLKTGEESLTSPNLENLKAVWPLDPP
# Procedure, shortened: as §1
# ETS2 = molecular target: T3, ETS2 (Homo sapiens, UniProt P15036 1-469)
# T3 sequence: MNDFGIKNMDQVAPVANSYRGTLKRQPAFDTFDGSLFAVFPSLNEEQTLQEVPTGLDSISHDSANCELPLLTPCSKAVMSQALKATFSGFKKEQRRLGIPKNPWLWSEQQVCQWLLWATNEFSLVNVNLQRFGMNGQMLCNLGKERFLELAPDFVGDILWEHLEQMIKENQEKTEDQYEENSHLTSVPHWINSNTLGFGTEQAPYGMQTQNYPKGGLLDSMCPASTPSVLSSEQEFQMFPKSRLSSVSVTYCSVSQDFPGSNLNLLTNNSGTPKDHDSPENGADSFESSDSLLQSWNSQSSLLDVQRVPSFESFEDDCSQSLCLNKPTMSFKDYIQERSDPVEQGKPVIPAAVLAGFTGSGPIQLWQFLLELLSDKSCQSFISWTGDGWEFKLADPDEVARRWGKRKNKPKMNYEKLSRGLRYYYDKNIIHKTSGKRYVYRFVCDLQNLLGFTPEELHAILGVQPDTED
# Procedure, shortened: as §1
# SPDEF = molecular target: T4, SPDEF (Homo sapiens, UniProt O95238 1-335)
# T4 sequence: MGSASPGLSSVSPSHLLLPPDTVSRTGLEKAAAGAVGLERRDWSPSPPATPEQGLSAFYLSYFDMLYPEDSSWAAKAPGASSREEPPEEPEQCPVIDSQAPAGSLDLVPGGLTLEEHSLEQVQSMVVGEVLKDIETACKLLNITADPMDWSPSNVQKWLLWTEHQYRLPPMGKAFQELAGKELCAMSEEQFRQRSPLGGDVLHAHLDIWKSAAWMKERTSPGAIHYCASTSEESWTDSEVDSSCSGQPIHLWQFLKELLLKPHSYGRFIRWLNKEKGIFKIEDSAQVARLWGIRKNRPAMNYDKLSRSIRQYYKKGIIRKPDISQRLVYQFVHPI
# Procedure, shortened: as §1
# ETV7 = molecular target: T5, ETV7 (Homo sapiens, UniProt Q9Y603 1-341)
# T5 sequence: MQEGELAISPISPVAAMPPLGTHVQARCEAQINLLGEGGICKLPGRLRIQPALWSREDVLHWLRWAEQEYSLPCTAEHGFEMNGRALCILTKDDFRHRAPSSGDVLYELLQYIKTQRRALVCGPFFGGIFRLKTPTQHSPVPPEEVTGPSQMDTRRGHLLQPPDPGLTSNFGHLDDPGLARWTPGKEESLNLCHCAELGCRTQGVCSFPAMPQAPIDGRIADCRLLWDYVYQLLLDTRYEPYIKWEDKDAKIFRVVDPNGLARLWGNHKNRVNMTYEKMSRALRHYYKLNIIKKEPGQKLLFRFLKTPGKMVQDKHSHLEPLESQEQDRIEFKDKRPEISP
# Procedure, shortened: as §1
# ELF5 = molecular target: T6, ELF5 (Homo sapiens, UniProt Q9UKW6-2 1-255)
# T6 sequence: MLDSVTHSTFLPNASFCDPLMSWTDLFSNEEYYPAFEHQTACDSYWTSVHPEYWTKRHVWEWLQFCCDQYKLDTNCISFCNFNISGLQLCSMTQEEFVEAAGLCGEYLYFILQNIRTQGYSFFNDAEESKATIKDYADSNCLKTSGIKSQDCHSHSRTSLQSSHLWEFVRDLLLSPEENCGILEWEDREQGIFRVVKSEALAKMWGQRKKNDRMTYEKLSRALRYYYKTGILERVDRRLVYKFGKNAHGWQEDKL
# Procedure, shortened: as §1
# ETV3 = molecular target: T7, ETV3 (Homo sapiens, UniProt P41162-2 1-143)
# T7 sequence: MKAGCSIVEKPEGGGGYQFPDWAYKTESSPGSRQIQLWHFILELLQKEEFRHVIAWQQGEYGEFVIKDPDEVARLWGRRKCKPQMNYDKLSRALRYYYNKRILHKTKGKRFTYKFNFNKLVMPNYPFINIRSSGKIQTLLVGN
# Procedure, shortened: as §1
# ETV6 = ETV6 (Homo sapiens, UniProt P41212 1-452)
# Procedure, shortened: as §1
# Sequence of ETV6 (P41212 whole entry): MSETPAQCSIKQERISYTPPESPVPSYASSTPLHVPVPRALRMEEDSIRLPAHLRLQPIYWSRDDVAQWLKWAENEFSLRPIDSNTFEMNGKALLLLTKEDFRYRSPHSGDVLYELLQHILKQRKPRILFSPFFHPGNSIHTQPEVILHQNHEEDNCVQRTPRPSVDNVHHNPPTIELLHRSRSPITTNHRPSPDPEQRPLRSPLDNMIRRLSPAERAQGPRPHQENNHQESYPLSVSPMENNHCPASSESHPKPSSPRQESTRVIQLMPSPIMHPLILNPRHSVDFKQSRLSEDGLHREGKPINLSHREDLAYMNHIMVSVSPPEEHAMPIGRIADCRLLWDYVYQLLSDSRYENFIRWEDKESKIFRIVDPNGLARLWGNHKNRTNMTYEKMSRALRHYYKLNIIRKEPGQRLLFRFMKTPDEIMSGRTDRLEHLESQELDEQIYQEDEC
# Sequence of ETV1 (P50549 whole entry, the tested form may be a part): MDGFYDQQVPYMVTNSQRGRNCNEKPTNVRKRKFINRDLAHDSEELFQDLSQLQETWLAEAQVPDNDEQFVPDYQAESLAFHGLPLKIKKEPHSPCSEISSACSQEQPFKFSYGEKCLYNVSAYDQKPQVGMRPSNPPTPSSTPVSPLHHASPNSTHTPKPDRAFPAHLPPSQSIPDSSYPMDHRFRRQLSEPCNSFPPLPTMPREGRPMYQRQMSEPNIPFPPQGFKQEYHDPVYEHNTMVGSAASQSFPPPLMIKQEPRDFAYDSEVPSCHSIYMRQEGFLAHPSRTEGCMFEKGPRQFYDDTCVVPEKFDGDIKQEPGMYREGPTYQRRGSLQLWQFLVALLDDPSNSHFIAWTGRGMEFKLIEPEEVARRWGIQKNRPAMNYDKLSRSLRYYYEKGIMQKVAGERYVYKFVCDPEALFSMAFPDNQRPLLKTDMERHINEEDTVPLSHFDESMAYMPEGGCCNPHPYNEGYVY
sequence,measurement,setting,value
AACATT,binding signal,ETV1,"1.29 fold enrichment (6-mer frequency, TF over GST control)"
same,binding signal,ERF,"1.33 fold enrichment (6-mer frequency, TF over GST control)"
same,binding signal,ETV3L,"1.34 fold enrichment (6-mer frequency, TF over GST control)"
same,binding signal,ETS2,"1.29 fold enrichment (6-mer frequency, TF over GST control)"
same,binding signal,SPDEF,"1.16 fold enrichment (6-mer frequency, TF over GST control)"
same,binding signal,ETV7,"1.36 fold enrichment (6-mer frequency, TF over GST control)"
same,binding signal,ELF5,"1.3 fold enrichment (6-mer frequency, TF over GST control)"
same,binding signal,ETV3,"1.32 fold enrichment (6-mer frequency, TF over GST control)"
same,binding signal,ETV6,"1.39 fold enrichment (6-mer frequency, TF over GST control)"
